This is an account of results in PubChem BioAssay.

SMILES strings stand for the structures. Several values for one entry are separate records, joined by “and”; a condition that tells them apart may be missing. Equal values may be shown once. Records with an inconclusive call do not appear. Activity calls are given as the source filed them. Unless noted, no cut-off is given here; in the data, nearly all actives have AC50 up to about 27 µM.

By AC50 is commonly meant the concentration at which the activity in the assay is half-maximal. In general, remaining activity refers to the signal under treatment as a percentage of the control signal.

A short description of test [1]: EMT-state selective cytotoxicity in co-culture – imaging, PC-3E GFP, TEM4-18 mCherry, primary screen (AID 1345086;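 active = compounds killing one labelled cell type while sparing the other, by normalised counts and ratio limits, not self-fluorescent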;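 for all read-outs here: cells exposed to compound for 72 h before imaging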;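 for red/green cell ratio (normalised): normalised mesenchymal count divided by normalised epithelial count so high means epithelial killing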). To be noted: PC-3E GFP / TEM4-18 mCherry co-culture, imaging cell counts, at 1 µM; for red/green cell ratio (normalised): actives lie on both sides, counts scaled to control wells, 1 = unselective.
A short description of test [2]: viability loss in pontine glioma line – cell-based, SU-DIPG-XIII, MIPE4.0, CellTiter-Glo, qHTS, dose response (AID 1347061; cut-off not given, nearly all actives have AC50 up to about 37 µM;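 note: cells exposed to compound for 48 hours before readout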). To be noted: CellTiter-Glo ATP luminescence.
A short description of test [3]: viability loss in pontine glioma line – cell-based, SU-DIPG-IV, MIPE4.0, CellTiter-Glo, qHTS, dose response (AID 1347063; cut-off not given, nearly all actives have AC50 up to about 30 µM;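 note: compound exposure lasted 48 hours before the viability readout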). The following applies: CellTiter-Glo ATP luminescence. Background: ATP-based viability assays read luminescence as a measure of living cells.
Test [4] can be described thus: viability loss in pontine glioma line – cell-based, SU-DIPG-XIII, MIPE5.0, CellTiter-Glo, qHTS, dose response (AID 1347064; cut-off not given, nearly all actives have AC50 up to about 23 µM;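 for AC50: cells exposed to compound for 48 hours before the viability read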). To be noted: CellTiter-Glo ATP luminescence.
A short description of test [5]: viability loss in pontine glioma line – cell-based, SU-DIPG-XVII, MIPE5.0, CellTiter-Glo, qHTS, dose response (AID 1347060; cut-off not given, nearly all actives have AC50 up to about 26 µM;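 for AC50: cells exposed to compound for 48 hours before viability readout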). The following applies: CellTiter-Glo ATP luminescence.
A short description of test [6]: viability loss in pontine glioma line – cell-based, JHH-DIPG-1, MIPE4.0, CellTiter-Glo, qHTS, dose response (AID 1347062).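 For AC50: cells exposed to compound for two days before readout.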 The following applies: JHH-DIPG-1 viability, CellTiter-Glo ATP luminescence.
For test [7], the system named is Aerobactin synthetase IucA (Klebsiella pneumoniae). Kind of test: inhibition of K. pneumoniae IucA enzyme – biochemical, Tocris library, absorbance (AID 1345561; call rule not given here;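 note: 100% = enzyme without compound and 0% = no enzyme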). The following applies: purified IucA enzyme assay, absorbance (OD) read-out; stronger effect = lower value;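 tested at 8 µM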.
The mark [8] stands for this setting: measured here: epithelial PC-3E GFP cell survival.
[9] abbreviates: measured here: mesenchymal TEM4-18 mCherry cell survival.

For `CCCCOc1ccc(CC(=O)NO)cc1`, the red/green cell ratio (normalised) in test [1] was 1.05 (inactive). In addition, the results for the normalised cell number in test [1] (setting [8]) and in test [1] (setting [9]) were 0.59 and 0.61, respectively. In addition, the AC50 in test [2] was 23.5 µM (active); in test [3], 20.9 µM (active). Besides, the compound was called inactive in test [4].

Consider `CC(=O)O[C@]1(C(C)=O)CC[C@H]2[C@@H]3C=C(Cl)C4=CC(=O)[C@@H]5C[C@@H]5[C@]4(C)[C@H]3CC[C@@]21C`, for which the AC50 was 23.5 µM (active) in test [5], 23.5 µM (active) in test [6] and 9.35 µM (active) in test [3].

Turning to `C[C@H]1O[C@@H](n2cc(F)c(=O)[nH]c2=O)[C@H](O)[C@@H]1O`, the compound was classed as inactive in test [6].

With `Nc1ccc(S(N)(=O)=O)cc1`, the compound was classed as inactive in test [5], in test [2], in test [6], in test [3] and in test [4].

For `CCOC(=O)O[C@]1(C(=O)OCCl)CC[C@H]2[C@@H]3CCC4=CC(=O)C=C[C@]4(C)[C@H]3[C@@H](O)C[C@@]21C`, the call in test [5], in test [2], in test [6] and in test [4] was inactive.

On to `CCC(=O)O[C@]1(C(=O)SCF)[C@H](C)C[C@H]2[C@@H]3C[C@H](F)C4=CC(=O)C=C[C@]4(C)[C@@]3(F)[C@@H](O)C[C@@]21C`, for which the remaining activity in test [7] is 125% (inactive). In addition, the result in test [5], in test [6] and in test [3] was inactive.

As for `Cc1onc(-c2ccccc2Cl)c1C(=O)N[C@@H]1C(=O)N2[C@@H]1SC(C)(C)[C@@H]2C(=O)O`, the red/green cell ratio (normalised) in test [1] was 1.1 (inactive). The normalised cell number in test [1] (setting [8]) was 1.34; in test [1] (setting [9]) it was 1.48. Moreover, the result in test [2] and in test [3] was inactive.

As to `CC(=O)O[C@H]1C[C@@H]2CC[C@@H]3[C@H](CC[C@@]4(C)[C@H]3C[C@H]([N+]3(C)CCCCC3)[C@@H]4OC(C)=O)[C@@]2(C)C[C@@H]1N1CCCCC1`, the call in test [5], in test [2], in test [6] and in test [3] was inactive.

For `CC1(C)O[C@H]2CC(=O)OC[C@]23[C@H]2CC[C@@]4(C)[C@H](c5ccoc5)OC(=O)[C@H]5O[C@]54[C@]2(C)C(=O)C[C@@H]13`, the compound was classed as inactive in test [6] and in test [3].

As for `COC(=O)[C@@H]1[C@H]2C[C@H]3c4[nH]c5ccccc5c4CCN3C[C@@H]2CC[C@@H]1O`, the compound was classed as inactive in test [5], in test [2], in test [6] and in test [4].

With `CCn1cc(C(=O)O)c(=O)c2cc(F)c(N3CCNC(C)C3)c(F)c21` (centres undefined), the red/green cell ratio (normalised) in test [1] was 1.03 (inactive) and 0.91 (inactive). In addition, the normalised cell number in test [1] (setting [8]) is 1.03 and 1.1; in test [1] (setting [9]), 1.07 and 1. In addition, the result in test [6], in test [3] and in test [4] was inactive.

As to `COc1ccc(C(=O)CC(=O)c2ccc(C(C)(C)C)cc2)cc1`, the red/green cell ratio (normalised) in test [1] was 1.31 (inactive). Also, the values for the normalised cell number in test [1] (setting [8]) and in test [1] (setting [9]) were 0.9 and 1.18, respectively. Moreover, the AC50 in test [6] was 3.72 µM (active); in test [3], 5.26 µM (active).

Regarding `NC(=O)c1ncn([C@@H]2O[C@H](CO)[C@@H](O)[C@H]2O)c1O`, the result in test [5], in test [2] and in test [4] was inactive.

`CN(C)CCC=C1c2ccccc2C=Cc2ccccc21`: the red/green cell ratio (normalised) in test [1] was 1.06 (inactive). Besides, the results for the normalised cell number in test [1] (setting [8]) and in test [1] (setting [9]) were 1.13 and 1.19, respectively. Also, the compound was called inactive in test [2] and in test [3].

Take `COc1cnc(NS(=O)(=O)c2ccc(N)cc2)nc1`: in test [1], the red/green cell ratio (normalised) was 1.15 (inactive). Moreover, the results for the normalised cell number in test [1] (setting [8]) and in test [1] (setting [9]) were 0.87 and 0.99, respectively. In addition, the AC50 in test [6] was 2.96 µM (active).

On to `CNC[C@H](O)c1ccc(O)c(O)c1`, for which the outcome in test [5], in test [2], in test [6], in test [3] and in test [4] was inactive.

Take `C#C[C@]1(O)CC[C@H]2[C@@H]3[C@H](C)CC4=C(CCC(=O)C4)[C@H]3CC[C@@]21C`: the compound was called inactive in test [4].

In the case of `CCCCC(=O)O[C@]1(C(=O)CO)[C@@H](C)C[C@H]2[C@@H]3CCC4=CC(=O)C=C[C@]4(C)[C@@]3(F)[C@@H](O)C[C@@]21C`, the compound was called inactive in test [5].

For the compound `C#C[C@]1(O)CC[C@H]2[C@@H]3CCc4cc(OC)ccc4[C@H]3CC[C@@]21C`, the result in test [6], in test [3] and in test [4] was inactive.

`C[C@@](Cc1ccc(O)c(O)c1)(NN)C(=O)O`: in test [7], the remaining activity is 93.6% (inactive).

Regarding `NC(N)=N/N=C/c1c(Cl)cccc1Cl`, the remaining activity in test [7] is 99.1% (inactive).

On to `CC1(C)O[C@@H]2C[C@H]3[C@@H]4C[C@H](F)C5=CC(=O)C=C[C@]5(C)[C@@]4(F)[C@@H](O)C[C@]3(C)[C@]2(C(=O)CO)O1`, for which the outcome in test [5], in test [2], in test [6] and in test [4] was inactive.

Regarding `Cc1cc(C(C)(C)C)cc(C)c1CC1=NCCN1`, the red/green cell ratio (normalised) in test [1] is 1.16 (inactive). For the same compound, the normalised cell number was found to be 1.07 in test [1] (setting [8]) and 1.24 in test [1] (setting [9]). Moreover, in test [4], the call was inactive.

On to `C[C@]12CC[C@@H]3c4ccc(O)cc4CC[C@H]3[C@@H]1C[C@@H](O)[C@@H]2O`, for which the outcome in test [4] was inactive.

On to `CC(C)(C)NC(=O)[C@H]1CC[C@H]2[C@@H]3CC[C@H]4NC(=O)C=C[C@]4(C)[C@H]3CC[C@]12C`, for which the result in test [5] was inactive. The AC50 in test [2] is 11.8 µM (active).

As for `C[N+]1(C)[C@@H]2CC(OC(=O)[C@H](CO)c3ccccc3)C[C@H]1[C@@H]1O[C@@H]12` (some centres undefined), the outcome in test [5], in test [2], in test [6], in test [3] and in test [4] was inactive.

Regarding `CC(C)NC[C@@H](O)COc1cccc2ccccc12`, in test [7], the remaining activity is 109% (inactive).

Consider `CC1=C(C(=O)O)N2C(=O)[C@@H](NC(=O)[C@H](N)C3=CCC=CC3)[C@H]2SC1`, for which the compound was called inactive in test [6].

`CC(=O)N(O)CCCCCNC(=O)CCC(=O)N(O)CCCCCNC(=O)CCC(=O)N(O)CCCCCN`: in test [1], the red/green cell ratio (normalised) is 1.51 (inactive). Further, the normalised cell number in test [1] (setting [8]) came out at 1.1; in test [1] (setting [9]) it was 1.67. In addition, the AC50 in test [4] is 7.42 µM (active).

As for `CO[C@@]12[C@H](COC(N)=O)C3=C(C(=O)C(C)=C(N)C3=O)N1C[C@@H]1N[C@@H]12`, the concentration at half-maximal activity (AC50) in test [5] was 0.417 µM (active); in test [6] it was 16.6 µM (active); in test [3], 0.469 µM (active); in test [4] it was 7.42 µM (active).

`O=C(N[C@H](CO)[C@H](O)c1ccc([N+](=O)[O-])cc1)C(Cl)Cl`: in test [1], the red/green cell ratio (normalised) was 0.78 (inactive). Moreover, the values for the normalised cell number in test [1] (setting [8]) and in test [1] (setting [9]) were 1.21 and 0.95, respectively. The result in test [6] and in test [3] was inactive.
